# NOMO-1 viab – STK33 inhibitor candidate reducing NOMO-1 cell viability; hit rate 7.5% among 37,000; AID 2330; inhibition, % (concentration not given with the values); NOMO-1 AML viability, CellTiter-Glo luminescence, 72 h; in the data active = inhibition above about 80%; inconclusive = no clear call, values can overlap the other calls
# PD-1 reversal – reversal of PD-1 mediated T-cell inhibition; primary human CD4 T cells, PD-L1 beads, CellTiter-Glo 96 h; activation, % (test concentration not listed); 29,000 tested, under 10 active; AID 2316; call rule not given here;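 note: 0% = median vehicle wells and 100% = positive control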
# ROS inducer – raises reactive oxygen species in U2OS cancer cells. U2OS ROS induction, H2DCF-DA fluorescence. ROS induction (% of piperlongumine), % at 10 µM. hit rate 2% among 46,000; in the data active = ROS induction above about 79%, passing the limit was not always enough; inconclusive = no clear call, values can overlap the other calls;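 note: 0% = DMSO vehicle median and 100% = reference compound median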
# * hit, by the source's call; ? = inconclusive; · = not tested or not shown. Only a selection was taken, and hits are over-represented in it overall.
SMILES,NOMO-1 viab,PD-1 reversal,ROS inducer
COC(=O)C(CC#Cc1ccc2c(c1)[C@]1(C(=O)N2)[C@H](C(N)=O)[C@H]2C(=O)O[C@H](c3ccccc3)[C@H](c3ccccc3)N2[C@@H]1c1ccccc1OCCO)C(=O)OC,·,·,142*
C[C@@H]1CN([C@H](C)CO)C(=O)c2cc(NC(=O)Nc3ccc(C(F)(F)F)cc3)ccc2O[C@@H]1CN(C)C(=O)Nc1ccc(F)cc1,84*,-4,20
C[C@@H]1CCCCO[C@H](CN(C)CC2CCCCC2)[C@@H](C)CN([C@H](C)CO)C(=O)c2cc(NS(=O)(=O)c3ccc(F)cc3)ccc2O1,32,-4,98*
C[C@@H]1CN([C@H](C)CO)C(=O)c2cc(N(C)C)ccc2O[C@H]1CN(C)Cc1ccc(C(=O)Nc2ccccc2N)cc1,·,·,3
N#CC1=C(N)Nc2onc(-c3cccc(O)c3)c2C1c1ccccc1 (centres undefined),40,-2,73
Cc1ccc(C(=O)/C=C2\N/C(=N/S(=O)(=O)c3ccc(N)cc3)NC2=O)cc1,·,·,17
C[C@@H]1CN([C@H](C)CO)C(=O)c2cccc(NC(=O)CCCCCC(=O)Nc3ccccc3N)c2O[C@@H]1CN(C)Cc1ccc(Oc2ccccc2)cc1,140*,-4,9
C[C@@H]1CN([C@H](C)CO)C(=O)Cc2cc(NC(=O)Nc3ccccc3)ccc2O[C@@H]1CN(C)Cc1ccc(-c2ccccc2)cc1,107*,-6,4
O=C(NCCCN1CCOCC1)c1cccc([N+](=O)[O-])c1,11,·,·
CCOc1ccccc1NC(=O)c1ccc(Br)cc1,·,·,-5
C[C@H](CO)N1C[C@H](C)[C@H](CN(C)CC2CCCCC2)Oc2ccc(NC(=O)Cc3ccccc3)cc2CC1=O,28,·,-3
COc1cc(NC(=O)COc2cc(C)c(Cl)c(C)c2)ccc1NC(=O)c1ccco1,-17,2,4
N#Cc1c(N2CCN(C(=S)NCc3ccccc3)CC2)nc(-c2ccccc2)c2c1CCCC2,·,·,140*
COc1cccc(C(=O)NC2CC(C)(C)NC(C)(C)C2)c1,·,·,-2
C[C@@H]1CN([C@@H](C)CO)C(=O)c2cc(NC(=O)Nc3cccc4ccccc34)ccc2O[C@H]1CN(C)Cc1ccccc1,3,0,52
C[C@@H]1CN([C@H](C)CO)C(=O)c2cc(NS(=O)(=O)c3ccc(F)cc3)ccc2O[C@@H]1CN(C)Cc1ccc(Oc2ccccc2)cc1,86*,-1,-3
CC1(C)Cc2c(sc3ncn4nc(-c5ccccc5)nc4c23)C(C)(C)N1,117*,-2,28
C[C@H]1CN([C@@H](C)CO)C(=O)Cc2cc(NS(=O)(=O)c3cccs3)ccc2O[C@H]1CN(C)Cc1ccc(C(=O)Nc2ccccc2N)cc1,141*,-4,40
COc1ccc(NC(=O)c2ccc3c(=O)n(Cc4ccco4)c(=S)[nH]c3c2)cc1OC,16,0,27
C[C@@H]1CN([C@@H](C)CO)C(=O)Cc2cc(NC(=O)Nc3ccc4c(c3)OCO4)ccc2O[C@@H]1CN(C)Cc1ccc(C(=O)Nc2ccccc2N)cc1,101*,-2,3
COC(=O)C(CC#Cc1ccc2c(c1)[C@]1(C(=O)N2)[C@H](c2ccccc2OCCO)N2[C@H](c3ccccc3)[C@H](c3ccccc3)OC(=O)[C@H]2[C@@H]1C(=O)N1CCc2cc(OC)c(OC)cc2C1)C(=O)OC,·,·,175*
S=C(NC1CCCCC1)N1CCN(Cc2ccc3c(c2)OCO3)CC1,·,·,-5
CC(=O)c1cccc(NC(=O)CSc2nnc3c(n2)[nH]c2ccccc23)c1,59,-2,64
COc1ccc(NC(=O)c2cccc(C)c2)c(OC)c1,14,1,3
c1ccc(-c2ccnc(-c3cc(-c4ccccc4)ccn3)c2)cc1,·,·,7
SMILES,NOMO-1 viab,PD-1 reversal,ROS inducer
Cc1ccc(CN2C(=O)C(O)(CC(=O)c3c(C)coc3C)c3cc(Cl)ccc32)cc1 (centres undefined),128*,1,3
C[C@H]1CN([C@@H](C)CO)C(=O)c2cc(NC(=O)Cc3cn(C)c4ccccc34)ccc2O[C@H]1CN(C)Cc1ccccc1,84*,0,-8
O=C1CC(c2ccccc2)Oc2ccccc21 (centres undefined),-4,·,-3
Cc1nc(SCC(=O)O)c2c3c(sc2n1)CCCC3,-6,0,40
Fc1ccc(-c2oncc2-c2nnnn2-c2ccc(Cl)cc2)cc1,·,·,-1
COc1cccc2cc(-c3nnc(SCC(=O)Nc4cccc(F)c4)n3C)oc12,12,-1,0
CNC(=O)C1CCN(S(=O)(=O)c2ccc3c(c2)nc(C)n3C2CCCC2)CC1,·,·,-17
Cc1cc(=O)[nH]c(SCCCOc2ccccc2Cl)n1,24,1,12
CCN(CC)CCCC(C)Nc1c2ccc(Cl)cc2nc2ccc(OC)cc12 (centres undefined),114*,·,9
Cc1ccc2nc(-c3ccncc3)cc(C(=O)NC(C)c3cnn(C)c3C)c2c1 (centres undefined),23,1,2
C[C@@H]1CN([C@H](C)CO)C(=O)Cc2cc(NC(=O)CCCCCC(=O)Nc3ccccc3N)ccc2O[C@@H]1CN(C)C(=O)Nc1ccc(C(F)(F)F)cc1,4,0,1
Cc1ccc2oc(=O)c(-c3nc4ccccc4s3)cc2c1,·,·,-3
C[C@@H]1CN([C@@H](C)CO)C(=O)Cc2cc(NS(=O)(=O)c3ccc(F)cc3)ccc2O[C@@H]1CN(C)Cc1ccccc1,54,-2,5
C[C@H]1CN([C@@H](C)CO)C(=O)Cc2cc(NC(=O)Nc3ccc(F)cc3)ccc2O[C@@H]1CN(C)CC1CC1,8,0,3
COc1ccc(S(=O)(=O)N(C)C[C@@H]2OCCCC[C@@H](C)Oc3ccc(NC(=O)NC4CCCCC4)cc3C(=O)N([C@H](C)CO)C[C@@H]2C)cc1,12,0,140*
C[C@H]1CN([C@@H](C)CO)C(=O)c2cc(NS(C)(=O)=O)ccc2O[C@H]1CN(C)Cc1ccc(C(=O)Nc2ccccc2N)cc1,30,0,20
Cc1oc2c(c1C(=O)NCCc1ccccc1)C(=O)c1ccccc1C2=O,32,0,-11
C[C@@H]1CCCCO[C@H](CN(C)Cc2ccc(C(F)(F)F)cc2)[C@@H](C)CN([C@H](C)CO)C(=O)c2cc(NC(=O)c3ccncc3)ccc2O1,18,·,17
COc1ccc(S(=O)(=O)N2Cc3ccccc3CC2C(=O)N2CCCCC2)cc1 (centres undefined),·,·,-11
Nc1ccccc1CC(c1c[nH]c2ccccc12)c1c[nH]c2ccccc12,64,0,6
CC(C)N1C(=O)S/C(=C/c2cc(Br)c(OCC(=O)O)c(Br)c2)C1=O,·,·,28
CCN(CC)S(=O)(=O)c1cc(Br)cnc1N,·,·,-6
C1=CN(c2ccccc2)C(C=NCc2ccccc2)=CS1,69,1,65
COc1ccc(-c2nc(C)c(CCNC(=O)C(C)(C)C)s2)cc1,·,·,2
O=C(NO)c1cccc(C(=O)N/N=C/c2cc(O)ccc2O)c1,·,·,107*
